# Assay results from PubChem BioAssay AID1117280 (The Scripps Research Institute Molecular Screening Center, 2014).
# Hit rate of the full screen: of about 1,100 compounds, fewer than 10 were called active.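 How the source made its calls: active means mean activation above a set limit taken from the earlier primary screen (cut at about 11% in these data); inactive means the rest.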 These entries were drawn from the full list.
# Biological target: Transthyretin (Homo sapiens) (UniProt P02766)
# Experiment: compounds raising TTR promoter-driven luciferase – cell-based, luminescence, SH-SY5Y, triplicate, confirmation (AID 1117280);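 further: 0% = DMSO-treated cells and 100% = recombinant Lucia luciferase without cells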
# Details: SHSY5Y TTR promoter Gaussia luciferase, at 16.7 µM, hits give high values, 100% = purified Lucia enzyme wells, no cells
row,Structure (SMILES),activation
1,O=C(O)Cn1c(Cc2ccccc2)nc2ccccc21,-0.81% (inactive)
2,COc1cc(N2C(=O)CC3(CCCC3)CC2=O)cc(OC)c1OC,0.03% (inactive)
3,CCCCCc1ccc(-c2cn(Cc3ccc4ccccc4c3)nn2)cc1,-0.98% (inactive)
4,COc1ccc(C2c3ccc(O)cc3Oc3ncn(CCCO)c(=N)c32)cc1OC (stereo unspecified),-0.83% (inactive)
5,Brc1ccc(/C=N/N2CCN(C3c4ccccc4-c4ccccc43)CC2)s1,-0.21% (inactive)
6,Cc1cc(C)c2nc3nc(C)cc(C)c3c(N)c2c1,9.48% (inactive)
7,COc1cc(C(C)=O)ccc1OC(C)C(=O)Nc1ccc(S(=O)(=O)N2CCCC2)cc1 (stereo unspecified),0.49% (inactive)
8,N#Cc1cccc(CN2CCC(=O)N(CCO)CC2)c1,0.71% (inactive)
9,O=C(NC(=O)c1ccccc1N1CCCCC1)Nc1ccc(Br)cc1,0.23% (inactive)
10,CSCCC(NC(N)=O)C(=O)N(C)CC(=O)Nc1ccc(C)cc1 (stereo unspecified),-0.85% (inactive)
11,N=c1ccn(CC(=O)NC(N)=O)c2ccccc12,11.7% (active)
12,O=C(CS(=O)(=O)c1ccccc1)Nc1ccc(S(=O)(=O)Nc2ccccn2)cc1,-0.26% (inactive)
13,Cc1cccc(C)c1NC(=O)CN1C(=O)C(C)Oc2ccccc21 (stereo unspecified),-0.02% (inactive)
14,C/C(CC(=O)Nc1ccc(N(C)C)cc1)=N\NC(=O)c1ccccc1F,0.83% (inactive)
15,O=C(NNC(=O)c1cc(S(=O)(=O)N2CCCCC2)ccc1Cl)c1ccccc1O,0.18% (inactive)
16,Cc1ccccc1/[N+]([O-])=C/c1ccncc1,0.64% (inactive)
17,O=S(=O)(NCCCN1CCOCC1)c1ccc(F)c(Cl)c1,1.67% (inactive)
18,CCOc1ccc(NC(=O)COc2ccc(S(=O)(=O)N3CCCC3)cc2)cc1,-0.08% (inactive)
19,Cc1nc(-c2ccc(Cl)cc2)sc1C(=O)NN,1.27% (inactive)
20,C(=N\n1cnnc1)/c1cccnc1,0.91% (inactive)
21,CCCCc1cc(=O)oc2cc(C)cc(OCc3nn[nH]n3)c12,0.29% (inactive)
22,Cc1cccc(N2C(=O)CC(SC(N)=Nc3ccccc3)C2=O)c1 (stereo unspecified),-0.45% (inactive)
23,CC(C)NC(=O)c1ccc(Sc2ccccc2)c([N+](=O)[O-])c1,-0.62% (inactive)
24,CCCCOCCCNC(=O)C[C@H]1C[C@@]2(C(=O)OC)C(=C[C@H](C(C)(C)C)O[C@@H]2C)N(CCc2ccc(OC)c(OC)c2)C1=O,-0.4% (inactive)
25,O=C(CCC(=O)c1cccs1)NCc1ccccc1,-0.16% (inactive)
26,CCOC(=O)c1cc(-c2ccc(Cl)s2)nc2c1c(C)nn2C,0.17% (inactive)

row,Structure (SMILES),activation
1,Nc1nc(SCC(=O)Nc2ccc(Cl)c([N+](=O)[O-])c2)n[nH]1,0.36% (inactive)
2,CC(C)(C)C1CCC(OC(=O)CCC(=O)Nc2ccccc2)CC1 (stereo unspecified),-1.07% (inactive)
3,O=S(=O)(NCc1ccccc1Br)c1ccccc1Br,-0.25% (inactive)
4,COc1ccc(-c2oc3ncn(Cc4ccco4)c(=N)c3c2-c2ccc(OC)cc2)cc1,-0.27% (inactive)
5,O=C(NCCCNC(=O)c1ccccc1Cl)c1cnccn1,-0.49% (inactive)
6,Cc1cc(C)c(C#N)c(N2CCC(C(N)=O)CC2)n1,-0.71% (inactive)
7,COc1ccccc1N1CCN(Cc2cc(OC)c3c(c2)OCO3)CC1,1.03% (inactive)
8,O=C(O)C1OC(C(=O)O)C2C1C(F)(F)C2(F)F (stereo unspecified),0.77% (inactive)
9,CCOc1ccc(N=C2NC(=O)S/C2=C\c2ccc(O)cc2)cc1,-2.11% (inactive)
10,O=C(Nc1cccc(O)c1)c1ccc(C(=O)c2ccccc2)o1,-1.44% (inactive)
11,O=C(Nc1ccccc1C(=O)N1CCCCCC1)c1ccccc1Cl,0.38% (inactive)
12,CCOC(=O)c1c(-c2ccccc2)oc2ccc(OCC(N)=O)cc12,-0.6% (inactive)
13,C[C@H](NC(=O)C1CCN(S(=O)(=O)c2ccccc2)CC1)C(=O)NCc1ccccc1,-0.18% (inactive)
14,CCOc1ccccc1NC(=O)COc1ccc(S(=O)(=O)N2CCCC2)cc1,1.24% (inactive)
15,COc1cccc(-c2cnc(C(O)c3ccccc3OC)[nH]2)c1 (stereo unspecified),-0.09% (inactive)
16,CCCCN(C)CCNC(=O)C1CCCN(S(=O)(=O)c2cccc3nsnc23)C1 (stereo unspecified),0.58% (inactive)
17,O=C(NNC1=NCCC1)c1cccc(S(=O)(=O)N2CCCCC2)c1,0% (inactive)
18,Cn1cc(CN2CCCC(CO)C2)c(-c2ccc(Oc3ccccc3)cc2)n1 (stereo unspecified),2.56% (inactive)
19,COC(=O)c1cnn2c(C(F)(F)F)cc(-c3ccco3)nc12,-0.89% (inactive)
20,COc1ccc(S(=O)(=O)NCC(=O)NCc2cc(=O)n(C)c(=O)n2C)cc1F,-0.18% (inactive)
21,Cc1c(C#N)c(NC(=O)c2ccccc2)n(Cc2ccccc2)c1C,0.46% (inactive)
22,O=C1c2cccc(OCC(=O)N3N=C(c4cccs4)CC3c3ccc(F)cc3)c2CCN1Cc1ccccc1 (stereo unspecified),-0.93% (inactive)
23,C=C1C(C(C)C)N(C)C2=NC(c3ccccc3)CC(=O)N12 (stereo unspecified),0.07% (inactive)
24,Cc1c(NS(=O)(=O)c2ccc(NC3CCCC3)c([N+](=O)[O-])c2)c(=O)n(-c2ccccc2)n1C,-1.51% (inactive)
25,Cc1ccc(CN2CCCOCCS2(=O)=O)cc1,0.01% (inactive)
